This is a sample that favours compounds with a hit; in the whole collection about 0.5% have one here.
E coli growth-1 = counter-screen for AddAB inhibitors: E. coli growth inhibition | E. coli V3065 growth, OD600 absorbance, 18 h | inhibition, % at 11.9 µM | actives 0.27% (n = 330,000);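 active = inhibition above the campaign's mean inhibition across all tested compounds plus 3 SD, cut at about 9.9% in these data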;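 note: uninfected addAB+ strain grown without phage in ampicillin broth; 0% = DMSO wells and 100% = ciprofloxacin 0.95 µg/ml wells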
AddAB inh = less growth of phage-infected E. coli with AddAB; E. coli expressing H. pylori AddAB, absorbance growth; inhibition, % at 11.9 µM; actives 0.29% (n = 330,000); in the data active = inhibition above about 12%;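 note: 0% = vehicle wells of infected cells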
E coli growth-2 = blocks Escherichia coli growth; actives 0.21% (n = 330,000); AID 1053175; OD600, 23 h; active compounds read low; OD600 absorbance (concentration not given with the values);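 active = OD600 absorbance below the run mean of sample wells minus 3.6 SD, in any replicate, cut at about 0.56 in these data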
Tat export inh = blocks Tat-dependent protein export in E. coli | E. coli MC4100 TorA-mCherry Tat export, fluorescence | inhibition, % at 10 µM | actives 0.036% (n = 340,000) | AID 488895;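 active = mean replicate inhibition at least 50% and at least half of replicates individually reaching 50%; inconclusive = only one of the two criteria met; inactive = neither criterion met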;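 note: exported cargo escapes ClpAP degradation while cytoplasmic cargo is degraded and loses fluorescence; 0% = median of neutral control wells and 100% = median of NaSCN control wells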
phage Ecoli inh = E. coli growth loss with phage present. actives 0.26% (n = 360,000). growth absorbance. AID 651602. inhibition, % at 11.9 µM; in the data active = inhibition above about 11%
AddAB conf = growth loss of T4-infected E. coli expressing H. pylori AddAB, confirmed; E. coli V3065 expressing H. pylori AddAB, T4 phage, OD; T4 phage with gene 2 nonsense mutations; actives 64% (n = 880); inhibition, % at 11.9 µM; shares compounds with AddAB inh;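 active = mean inhibition above a set limit taken from the earlier primary screen, cut at about 13% in these data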;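 note: higher means less bacterial growth since AddAB block lets phage replicate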
RecBCD counter = reduces growth of phage-infected RecBCD+ E. coli, AddAB inhibitor counter-screen | E. coli V66 + mutant T4 phage, OD growth | inhibition, % at 11.9 µM | actives 73% (n = 880) | AID 488955 | shares compounds with AddAB inh;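 active = mean inhibition above the mean of solvent-only control wells plus 3 SD, cut at about 4% in these data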;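 note: optical density read after an 18 h incubation at 37 °C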
bact viab count = reduces bacterial viability, AddAB inhibitor counter-screen. shares compounds with AddAB inh. absorbance (AddAB counterscreen). inhibition, % at 11.9 µM. actives 35% (n = 880); in the data active = inhibition above about 25%
* = called active by the depositor.

For CC(=O)N1CCC2(CC1)CC(=NNC(=S)Nc1ccc(C)cc1)c1cc(O)ccc1O2 the results were E coli growth-2 0.67.
For O=C(NCCCNCCCNC(=O)c1ccc(/C=N/O)nc1)c1ccc(/C=N/O)nc1 the results were E coli growth-1 12*, AddAB inh 19*, Tat export inh 5, phage Ecoli inh 10, AddAB conf 4, RecBCD counter 4 and bact viab count 4.
`CSc1nc2ccc(Cl)cc2[nH]1` gave E coli growth-1 2, AddAB inh 1, E coli growth-2 0.7, Tat export inh 5 and phage Ecoli inh 4.
Screening COc1ccc(OC)c(S(=O)(=O)NN=Cc2ccc3c(c2)OCO3)c1 returned E coli growth-2 0.71.
Screening CCCNC(=O)c1cn(CC)c2cc(N3CCN(C(=O)c4ccco4)CC3)c(F)cc2c1=O returned E coli growth-1 58*, AddAB inh 94*, E coli growth-2 0.089*, Tat export inh 15, phage Ecoli inh 8, AddAB conf 99*, RecBCD counter 2 and bact viab count 58*.
Cc1cccc(NC(=O)NC(C)C(c2cccs2)N2CCOCC2)c1 (stereo not given) was read as E coli growth-1 99*, AddAB inh 100*, E coli growth-2 0.73, Tat export inh -10, phage Ecoli inh 4, AddAB conf -1, RecBCD counter 2 and bact viab count 3.
For CCCCOCC(O)CCc1n[nH]c(=S)n1-c1ccccc1 (stereo not given) the results were E coli growth-1 27*, AddAB inh 84*, E coli growth-2 0.64, Tat export inh 0, phage Ecoli inh 3, AddAB conf 2, RecBCD counter 1 and bact viab count -1.
CC(NC(=O)NC1CCCCC1)C(c1cccs1)N1CCN(C)CC1 (stereo not given) was read as E coli growth-1 8, AddAB inh 85*, E coli growth-2 0.73, Tat export inh -13, phage Ecoli inh 1, AddAB conf 1, RecBCD counter 0 and bact viab count -4.
For Cn1nc(-c2ccccn2)nc2c(=O)n(C)c(=O)nc1-2 the results were E coli growth-1 1, AddAB inh 2, E coli growth-2 0.67, Tat export inh -11 and phage Ecoli inh 2.
Screening C=CCn1c(SCC(=O)NC2CCCC2)nnc1-c1ccccn1 returned E coli growth-1 0, AddAB inh 2, E coli growth-2 0.67, Tat export inh -3 and phage Ecoli inh 1.
For Cn1cc(CC(NC(=O)OC(C)(C)C)C(=O)NC(CO)Cc2ccccc2)c2ccccc21 (stereo not given) the results were E coli growth-2 0.68.
`ClC(Cl)(Cl)c1nc(NN=Cc2ccncc2)c2ccccc2n1` gave E coli growth-2 0.64.
Screening CN(C)c1ccc(Nc2nc(N)c3ccccc3n2)cc1 returned E coli growth-1 4, AddAB inh 1, Tat export inh -4 and phage Ecoli inh 2.
For Cc1ccc(Nc2cc(C)nn2-c2nc(C)cc(C)n2)cc1 the results were E coli growth-1 1, AddAB inh 0, E coli growth-2 0.7, Tat export inh -4 and phage Ecoli inh 0.
For Cc1ccc(Cn2c(N)nc3ccccc32)cc1 the results were E coli growth-1 2, AddAB inh 6, Tat export inh -4 and phage Ecoli inh 4.
Screening Cc1cc(C(=O)N/N=C/c2ccc([N+](=O)[O-])o2)c(C)o1 returned E coli growth-1 9, AddAB inh 13*, Tat export inh -12, phage Ecoli inh 6, AddAB conf 98*, RecBCD counter 7.9* and bact viab count 17.
CCc1nnc(NS(=O)(=O)c2ccc(N/C=C/C(=O)c3ccc(C)cc3)cc2)s1 was read as E coli growth-1 11*, AddAB inh 17*, Tat export inh -7, phage Ecoli inh 4, AddAB conf 0, RecBCD counter 1 and bact viab count 1.
`CCOC(=O)C(CC)Sc1nc2c(cnn2-c2ccc(F)cc2)c(=O)[nH]1` (stereo not given) gave E coli growth-1 0, AddAB inh 1, E coli growth-2 0.64, Tat export inh 2 and phage Ecoli inh 1.
Screening NC(=NOC(=O)Oc1ccccc1)c1ccc([N+](=O)[O-])cc1 returned E coli growth-2 0.67.
For CC1C(=O)N2CCCc3cc(S(=O)(=O)N(C)c4ccccc4)cc1c32 (stereo not given) the results were E coli growth-1 23*, AddAB inh 44*, E coli growth-2 0.66, Tat export inh -1, phage Ecoli inh -2, AddAB conf 1, RecBCD counter -2 and bact viab count 0.
`Cc1nnc(SCC2=C(C(=O)O)N3C(=O)C(NC(=O)Cn4ncc(Cl)c4C)C3SC2)s1` (stereo not given) gave E coli growth-1 1, AddAB inh -1, E coli growth-2 0.44*, Tat export inh 7 and phage Ecoli inh 4.
CCOC(=O)/C=C/C(=O)OCC(=O)Nc1cccc(Cl)c1Cl was read as E coli growth-1 76*, AddAB inh 97*, E coli growth-2 0.65, Tat export inh -28, phage Ecoli inh 4, AddAB conf -1, RecBCD counter 0 and bact viab count -4.
Screening Nc1nonc1-n1nnc(C(=O)NN=Cc2ccco2)c1-c1ccccc1 returned E coli growth-2 0.65.
`CCC(C)Sc1ccc(C2N[C@@](Cc3ccccc3)(C(=O)OC)C3C(=O)N(CC)C(=O)C23)cc1` (stereo not given in full) gave E coli growth-2 0.7.
`CCC(=O)N1CCN(c2cc3c(cc2F)c(=O)c(C(=O)O)cn3CC)CC1` gave E coli growth-1 70*, AddAB inh 97*, E coli growth-2 0.069*, Tat export inh 30, phage Ecoli inh 8, AddAB conf 100*, RecBCD counter 8.4* and bact viab count 98*.
COc1cccc(/C=N/NC(=O)N/N=C/c2cccc(OC)c2O)c1O was read as E coli growth-1 12*, AddAB inh 15*, Tat export inh -5, phage Ecoli inh 11, AddAB conf 12, RecBCD counter 11* and bact viab count 9.
Screening O=C(NCCCN1CCOCC1)C(=O)NN=Cc1cccc2ccccc12 returned E coli growth-2 0.72.
`CC(C)OCC(O)CCc1n[nH]c(=S)n1-c1ccccc1` (stereo not given) gave E coli growth-1 0, AddAB inh 1, E coli growth-2 0.65, Tat export inh -6 and phage Ecoli inh 2.

Screening results as filed in PubChem BioAssay.
